High-throughput results deposited in PubChem BioAssay by National Center for Advancing Translational Sciences (NCATS).
Sampled rows, rich in hits. Any-hit rate of the full collection: about 17%.
DT40 TDP1 CPT: qHTS for Inhibitors of human tyrosyl-DNA phosphodiesterase 1 (TDP1): qHTS in cells in presence of CPT. chicken DT40 Tdp1-/-;hTDP1 cells + 20 nM CPT, ATP luminescence, 48 h. Potency, µM (top dose mostly 46.2 µM), for the others: at the top dose activity change, negative = growth inhibition, actives largely listed as inhibitors. 12% of 420,000 active; further: on the % scale 0 is the no-effect control and ±100 the full control effect; nearly all actives have a fitted effect of over 55% in size
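Chicken DT40 Tdp1-/- cells stably complemented with human TDP1 were seeded at 400 cells/well in medium containing 20 nM camptothecin, exposed to pin-transferred compounds, and grown at 37 °C for at least 48 hr. Viability was read as ATP luminescence.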
TDP1 cell noCPT: qHTS for Inhibitors of human tyrosyl-DNA phosphodiesterase 1 (TDP1): qHTS in cells in absence of CPT; DT40 Tdp1-/- hTDP1 cells, no CPT, ATP luminescence, 48 h; AID 686978, 2013; Potency, µM (series often up to 46.2 µM), without a hit: at the highest dose activity change, negative = growth inhibition, actives largely listed as inhibitors; 15% of 420,000 active; further: on the % scale 0 is the no-effect control and ±100 the full control effect; nearly all actives have a fitted effect of over 55% in size
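Compound effects on proliferation are scored in DT40 Tdp1-/-;hTDP1 cells in the absence of CPT. ATP levels (CellTiter-Glo luminescence) are recorded after a ≥48 hr, 37 °C incubation.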
ClpP mod: qHTS Assay for Activators of ClpP. purified B. subtilis ClpP, FRET peptide cleavage, 20 min. Potency, µM (titrated, usually from 57.5 µM), for the others: at the top dose activity change, negative = active. ATP-dependent Clp protease proteolytic subunit (Bacillus subtilis (strain 168)), P80244. AID 651965, 2013. 1.9% of 340,000 active; active means well fitted falling curve with a large enough effect; inconclusive means small, poorly fitted or top-dose-only effect; inactive means no such curve, though single readings can be large or run the other way; further: the source files actives as falling curves though it sought activators and does not explain the sign; nearly all actives have a fitted effect of over 65% in size
Target sequence (P80244 whole entry, looked up): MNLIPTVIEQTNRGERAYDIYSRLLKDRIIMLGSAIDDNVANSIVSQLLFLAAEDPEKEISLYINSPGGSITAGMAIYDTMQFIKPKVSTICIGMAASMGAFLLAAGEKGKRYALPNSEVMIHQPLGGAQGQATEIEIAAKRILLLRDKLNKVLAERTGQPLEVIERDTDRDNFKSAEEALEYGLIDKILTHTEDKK
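Buffer: 100 mM Tris/HCl pH8, 100 mM KCl, 0.05% low protease BSA, 2.5% glycerol, 0.01% Tween-20. ClpP 10 microg/mL final; 20 min RT; delta FRET normalized to ADEP and DMSO controls.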
TDP1 block: qHTS Assay for Inhibitors of Tyrosyl-DNA Phosphodiesterase (TDP1); Tyrosyl-DNA phosphodiesterase 1 (Homo sapiens), Q9NUW8; recombinant TDP1, AlphaScreen DNA substrate cleavage; Potency, µM (titrated, usually from 130 µM), without a hit: top-dose activity change, negative = inhibition, hits mostly inhibitors; 0.28% of 350,000 active; further: on the % scale 0 is the no-effect control and ±100 the full control effect; nearly all actives have a fitted effect of over 40% in size
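Steps: enzyme plus compound, 15 min RT; add biotin/phosphotyrosine-FITC oligonucleotide (15 nM final), react 5 min; add donor/acceptor beads (10 ug/ml final), 10 min; read AlphaScreen. Tdp1 at 1 nM final.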
The depositor's hits bear a star; [ ] = another dose, or the depositor's remark. Unless noted, the call rests on the fitted dose curve; in most records, active means well fitted curve in the direction sought with a large enough effect; inconclusive means small, poorly fitted or top-dose-only effect, or another doubt; inactive means no such curve, though single readings can be large; an effect the other way counts as inactive or inconclusive. Potency means the concentration at half of the fitted maximal effect.

How did CS(=O)(=O)N(Cc1ccc(F)cc1)Cc1nc2ccccc2c(=O)[nH]1 do in these assays?
DT40 TDP1 CPT: 3%; TDP1 cell noCPT: 2%; ClpP mod: 0%; TDP1 block: 7%

What do the screens show for `CCN(C(=O)CN1C(=O)c2ccccc2S1(=O)=O)C1CCCCC1`?
DT40 TDP1 CPT: 4%; TDP1 cell noCPT: -2%; TDP1 block: 2%

Results for N#CC(=Cc1ccc(O)cc1)C(N)=C(C#N)C#N ?
DT40 TDP1 CPT: 3%; TDP1 cell noCPT: -9%; ClpP mod: 2%

Results for COc1ccccc1CNC(=O)CCNC(=O)N1CC(=O)Nc2ccccc21 ?
DT40 TDP1 CPT: -1%; TDP1 cell noCPT: 16%; ClpP mod: -1%; TDP1 block: 1%

Results for COc1cccc(CCc2nc3ccccc3c(=O)n2N)c1 ?
DT40 TDP1 CPT: inconclusive; TDP1 cell noCPT: 21µM*; ClpP mod: -1%

What do the screens show for `Cc1cn2c(=O)cc(COc3cc(C)c(Cl)c(C)c3)nc2s1`?
DT40 TDP1 CPT: 11%; TDP1 cell noCPT: 8%; ClpP mod: -1%; TDP1 block: 4%

Results for Cc1nn(-c2ccccc2)c(C)c1-c1nnc(-c2c(C)nn(-c3ccccc3)c2C)o1 ?
DT40 TDP1 CPT: inconclusive; TDP1 cell noCPT: 18µM*; ClpP mod: 1%; TDP1 block: 5%

What do the screens show for `NS(=O)(=O)c1ccc(CCNS(=O)(=O)c2ccccc2)cc1`?
DT40 TDP1 CPT: -4%; TDP1 cell noCPT: -11%; TDP1 block: 3%

Results for COCOCCn1cc(CN2CCS(=O)(=O)N(Cc3ccc(-c4ccc(F)nc4)cc3)C(CC(C)C)C2=O)nn1 (centres undefined) ?
DT40 TDP1 CPT: inconclusive; TDP1 cell noCPT: inconclusive; ClpP mod: -2%

What do the screens show for `CCCN(C)C1CN(Cc2cn(Cc3ccccc3)nn2)S(=O)(=O)C1` (centres undefined)?
DT40 TDP1 CPT: -2%; TDP1 cell noCPT: -13%; ClpP mod: 3%

Results for Cc1cc2nc(-c3cccc(Br)c3)c(Cc3ccsc3)n2c(C)c1Br ?
DT40 TDP1 CPT: inconclusive; TDP1 cell noCPT: inconclusive; ClpP mod: -2%

How did CCOC(=O)[C@]12CCC=C1N(Cc1ccc(Cl)cc1Cl)C(=O)[C@H](CC(=O)NCCCOC)C2 do in these assays?
DT40 TDP1 CPT: inconclusive; TDP1 cell noCPT: 16µM*; ClpP mod: 0%

How did O=C(N/N=C\C=C\c1ccc([N+](=O)[O-])o1)c1cccs1 do in these assays?
DT40 TDP1 CPT: 4.1µM*; TDP1 cell noCPT: 3.3µM*

How did COc1ccc(C(=O)c2c(N)c(-c3nc(-c4ccccc4)cs3)c3ccccn23)cc1 do in these assays?
DT40 TDP1 CPT: inconclusive; TDP1 cell noCPT: inconclusive; ClpP mod: -3%; TDP1 block: 0%

Results for COc1ccc(CCNC(=O)c2ccc(Cn3c(=O)c4ccccc4n(Cc4cc(C)ccc4C)c3=O)cc2)cc1OC ?
DT40 TDP1 CPT: -17%; TDP1 cell noCPT: inconclusive; ClpP mod: 1%; TDP1 block: 5%

What do the screens show for `C=C1C2CC[C@@]3(C)C(c4ccoc4)OC(=O)C[C@@]13OC1CC(OC(C)=O)C(C)(C)C(CC(=O)OC)[C@@]12C` (some centres undefined)?
DT40 TDP1 CPT: 13µM*; TDP1 cell noCPT: 12µM*; TDP1 block: 14%[56.1 µM]

How did COc1cccc(-c2ccc(NC(=O)C3CCCN(Cc4cccc(C)n4)C3)cc2)c1 (centres undefined) do in these assays?
DT40 TDP1 CPT: inconclusive; TDP1 cell noCPT: 23µM*; ClpP mod: 0%

Results for CC(=O)c1sc(C(=O)O)c(-c2ccco2)c1-c1ccco1 ?
DT40 TDP1 CPT: 11%; TDP1 cell noCPT: -19%; ClpP mod: -1%; TDP1 block: 50µM*

Results for CN(C)c1ccc(/C=C\C=C/c2ccnc3ccccc23)cc1 ?
DT40 TDP1 CPT: 0.079µM*; TDP1 cell noCPT: 0.1µM*; ClpP mod: -1%

How did COc1cc(N)c(Cl)cc1C(=O)OCC(=O)c1cccs1 do in these assays?
DT40 TDP1 CPT: 21%; TDP1 cell noCPT: -19%

Results for CCC(=O)Nc1ccc(NC(=O)c2cc3ccccc3o2)c(OC)c1 ?
DT40 TDP1 CPT: inconclusive; TDP1 cell noCPT: 10µM*

What do the screens show for `CCCCc1ccc(C(=O)Nc2ccc3nc(N4CCN(CC)CC4)cc(C)c3c2)cc1`?
DT40 TDP1 CPT: 3.7µM*; TDP1 cell noCPT: 2.9µM*; ClpP mod: 47%; TDP1 block: 3%

What do the screens show for `O=C(N/N=C/c1ccc[nH]1)c1cc(-c2ccc(Cl)cc2)nc2ccccc12`?
DT40 TDP1 CPT: inconclusive; TDP1 cell noCPT: 9.2µM*; TDP1 block: 8%

How did Cn1cc(P(=O)(c2ccccc2)c2ccccc2)c2ccccc21 do in these assays?
TDP1 block: 0%

What do the screens show for `COc1ccc(N2CCN(C(CNC(=O)c3cccc(Cl)c3)c3cccnc3)CC2)cc1` (centres undefined)?
DT40 TDP1 CPT: inconclusive; TDP1 cell noCPT: inconclusive; ClpP mod: -3%; TDP1 block: 5%

Results for Cc1ccc(CN(CC(O)COc2cccc3[nH]cc(C)c23)C(C)(C)C)cc1 (centres undefined) ?
DT40 TDP1 CPT: 21µM*; TDP1 cell noCPT: inconclusive; ClpP mod: -2%

How did Cc1ccc(C(=O)Cc2ccccc2)o1 do in these assays?
DT40 TDP1 CPT: -16%; TDP1 cell noCPT: -1%; ClpP mod: 0%

Results for O=C(c1cnc2n(c1=O)CCS2)N(C1CCCCC1)C1CCCCC1 ?
DT40 TDP1 CPT: inconclusive; TDP1 cell noCPT: 23µM*; ClpP mod: -1%; TDP1 block: 5%

What do the screens show for `Cc1cccc(Nc2nc(N)c([N+](=O)[O-])c(N3CCN(C)CC3)n2)c1`?
DT40 TDP1 CPT: inconclusive; TDP1 cell noCPT: inconclusive; ClpP mod: -21%; TDP1 block: 1%

Results for CCN(CC)CC(O)CCCCCCCCC(=O)OC (centres undefined) ?
DT40 TDP1 CPT: 1%; TDP1 cell noCPT: -8%; ClpP mod: 1%; TDP1 block: 8%

How did CCOc1ccc(NC(=O)NCCn2nnc3cc(S(=O)(=O)N(C)C)ccc32)cc1 do in these assays?
DT40 TDP1 CPT: 9%; TDP1 cell noCPT: -10%; ClpP mod: 2%; TDP1 block: -1%

Results for O=S(=O)(NCc1ccccc1)c1ccc2[nH]c3c(c2c1)CCCCC3 ?
DT40 TDP1 CPT: inconclusive; TDP1 cell noCPT: 21µM*; ClpP mod: inconclusive; TDP1 block: 10%

How did O=C(/C=C/c1ccccc1[N+](=O)[O-])Nc1ccc(S(=O)(=O)Nc2ncccn2)cc1 do in these assays?
DT40 TDP1 CPT: -7%; TDP1 cell noCPT: -12%; ClpP mod: 1%; TDP1 block: 5%
